The sample as a whole holds a higher share of hits than the screen did.
Ba CapD inh – blocks the Bacillus anthracis CapD enzyme | purified CapD enzyme, fluorescence intensity read-out; stronger effect = lower value | z-score (concentration not given with the values) | 0.23% of 140,000 active; in the data active = z-score mostly below about -2.9, no sharp cut-off; inactive = mostly above about -1.9
Hits are given with their value; - = inactive.

SMILES | Ba CapD inh
COC(=O)c1scc(C)c1NC(=O)/C=C/C(=O)O | -
Cc1ccc(C(=O)/C=C/N(C)C)cn1 | -
CNc1sc2c(O)cc(=O)[nH]c2c1C#N | -
Cc1ccc(C(=O)O)cc1-n1c(C)ccc1C | -
OC1(c2ccc(Cl)cc2)CCN(Cc2cn[nH]c2-c2ccccc2)CC1 | -2.3
CN(C)c1ccc(/C=C(\C#N)C(N)=C(C#N)C#N)cc1 | -
C=CCN1C(=O)/C(=C2\SC(=S)N(CC(=O)O)C2=O)c2cc(Br)ccc21 | -
COCCNC(=O)c1ccc(C(=O)NCCOC)cc1 | -
CC[n+]1c(/C=C/Nc2ccccc2)sc2ccccc21 | -4.9
NNC(=O)c1nnn(-c2nonc2N)c1CSc1nc2ccccc2[nH]1 | -
NNC(=O)Cn1cc(Cl)c(=O)c(Cl)c1 | -
O=c1c2ccccc2c(=O)n2n1CC=CC2 | -
N#CC1=C(N)OC(C2CC2)=C(C#N)C1c1cccs1 (stereo unspecified) | -
Cc1csc(NC(=O)C(C)Oc2ccccc2)n1 (stereo unspecified) | -
CSc1sc2ccccc2[n+]1C | -
COCCCN1C(=O)/C(=C\c2c(N3CC(C)OC(C)C3)nc3c(C)cccn3c2=O)SC1=S (stereo unspecified) | -
O=C(c1ccc(S(=O)(=O)NC2CCCc3ccccc32)s1)N1CCCC1 (stereo unspecified) | -
N#C/C(=C\c1ccc(-c2cccc(C(=O)O)c2)o1)C(=O)NC1CCCCC1 | -
CCc1c(C)nc(N)nc1N1NC1=S | -
CN1C(=O)/C(=C\c2ccccc2)Sc2ccc(C(=O)NCc3cccs3)cc21 | -6.9
CC(=O)Oc1ccc(N(C(C)=O)S(=O)(=O)c2ccccc2)cc1 | -4.2
COc1ccc(/C=N/n2c(N(C(C)=O)C(C)=O)nc(-c3ccccc3)c2-c2ccccc2)cc1 | -
O=C(NCC1CCCO1)c1cccc2cc[nH]c12 (stereo unspecified) | -
CSC1=NSC2=NC(=O)/C(=C\c3ccc(-c4ccccc4)o3)C(=N)N12 | -
Cc1ccccc1NC(=O)NCCCN1CCCC1 | -
SMILES | Ba CapD inh
Cc1ccc(/C=C2\N=C(c3ccccc3)OC2=O)o1 | -
N#CC1=C(N)Oc2cc(O)ccc2C1c1ccccc1 (stereo unspecified) | -
CN1/C(=C/C=N/O)C(C)(C)c2ccccc21 | -
Cc1ccc(C)c(NC(=O)c2cccs2)c1 | -
COC(=O)C1Sc2[nH]c(=O)sc2C(c2ccc(Cl)cc2)C1C(=O)OC (stereo unspecified) | -
O=C(CSCC(=O)Nc1ccccc1F)Nc1ccc2ccccc2c1 | -
CC(C)(Oc1ccccc1OC(=O)c1ccccc1)C(=O)CBr | -
Nc1cc(C(=O)OCC(=O)N2CCCc3ccccc32)ccc1Cl | -
O=C1CCCC2=C1C(c1ccncc1)Nc1ccccc1N2 (stereo unspecified) | -
O=C(NN1S(=O)(=O)c2ccccc2S1(=O)=O)c1nc[nH]c1C(=O)Nc1ccccc1 | -
O=C(O)CCN1C(=O)/C(=C/c2ccccc2)SC1=S | -
CCOC(=O)c1c(C=O)oc2c(C)cc(OC(=O)c3ccc(C(=O)c4ccccc4)cc3)c(Br)c12 | -
Cc1ccc(/C=C2/C=CC(=O)O2)o1 | -5.2
COC(=O)C(=C/C=C/c1ccccc1)C(=O)OC | -4.5
C=CCNc1oc(COc2ccccc2F)nc1C#N | -
N#CC(C#N)=Cc1ccc(O)c(Cl)c1 | -5.4
COc1ccc(/C=C2\SC(=S)N(C(CC(=O)O)C(=O)O)C2=O)cc1 (stereo unspecified) | -
C[n+]1c(COc2ccccc2O)sc2ccccc21 | -
Cc1nn(-c2ccccc2)nc1C(=O)NNC(=O)CCc1nc2ccccc2n1C | -
COC(OC)c1ccc2cnccc2n1 | -
Cc1cc(/C=C2\C(=O)NC(=S)N(c3ccc(F)cc3)C2=O)c(C)n1-c1ccccc1 | -
Cc1[nH]nc2nc(SCC(=O)NCCc3ccccc3)n(-c3ccccc3Cl)c(=N)c12 | -
CCOC(=O)CCc1c(C)nc2c(c(C)nn2C(C)(C)C)c1C | -
CCOC(=O)c1c(C)cccc1NC(=O)c1cccs1 | -1.7
N=C1/C(=C/c2ccco2)C(=O)N=C2SC=C(c3ccccc3)N12 | -
SMILES | Ba CapD inh
CC(=O)/C(=C/Nc1ccc(I)cc1)c1ccccc1 | -
CCOC(=O)C1=C(C)NC2=C(C(=O)C(C(=O)OC)C(C)C2)C1c1ccccc1 (stereo unspecified) | -
N=C1S/C(=C/c2ccc(-c3cccc(C(=O)O)c3)o2)C(=O)N1c1nonc1N | -6.1
Cc1cc(/C=C2\C(=O)NC(=O)N(c3ccc(Br)cc3)C2=O)c(C)n1-c1cc(C(=O)O)cc(C(=O)O)c1 | -
CCCCC(CC)C(=O)Nc1ccc(S(=O)(=O)N2CCCCC2)cc1 (stereo unspecified) | -
CN1CCN(C(c2ccccn2)c2cc(Cl)c3cccnc3c2O)CC1 (stereo unspecified) | -8.1
CCN(CC)c1ccc(C(=O)NNC(=O)NCCNc2ccc([N+](=O)[O-])cn2)cc1 | -
COc1ccc(C=NCCN2Cc3ccccc3C2=O)cc1OC | -
O=C(O)CCN1C(=O)/C(=C/c2ccco2)SC1=S | -6.1
CN(C)/C=C/C=C1C(=O)CCCC1=O | -
N=C1/C(=C/c2ccc(SC3CCCCC3)o2)C(=O)N=C2SC=CN12 | -
CCc1ccc(-n2cnc3cc(C(=O)NCCc4ccccc4)ccc32)cc1 | -

High-throughput results from PubChem BioAssay.
